Among the data in PubChem BioAssay (NCI) are growth values, retold here.

The panel holds about 83,000 compounds, 20% with a hit somewhere; the sample as a whole holds those more often.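 Activity criterion: percent growth below 10, measured after cells in 96-well plates were exposed to a single compound concentration for 48 hours.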 Values without a mark were called inactive. Active and inactive are the calls of the source.

What all share (assay): NCI-60 one-dose screen, 48 h (100 = growth as untreated, 0 = no growth, -100 = all killed)
What all share (details): 10 µM unless noted

The test system of assay [1] is SK-MEL-2 melanoma.
Assay [2] relates to EKVX NSCLC.
For assay [3], the system named is SN12C renal.
The subject of assay [4] is UO-31 renal.
In assay [5] the test system is TK-10 renal.
In assay [6] the test system is ACHN renal.
For assay [7], the system named is CAKI-1 renal.
The test system of assay [8] is A498 renal.
The test system of assay [9] is MOLT-4 leukemia.
The subject of assay [10] is SR leukemia.
The test system of assay [11] is RPMI-8226 leukemia.
Assay [12] relates to OVCAR-8 ovarian.
Assay [13] has as its system OVCAR-5 ovarian.
In assay [14] the test system is OVCAR-4 ovarian.
In assay [15] the test system is SK-OV-3 ovarian.
Assay [16] has as its system IGROV1 ovarian.
Assay [17] has as its system OVCAR-3 ovarian.
Assay [18] concerns HS 578T breast.
The subject of assay [19] is NCI/ADR-RES ovarian.

For the compound `O=C(O)c1ccc2c(c1Cl)C(=O)c1ccccc1C2=O`, the growth in assay [1] was 70.2%; in assay [2], 20.9%; in [3], 98.8%; in assay [4] it was 93.2%; in assay [5], 130%; in assay [6] it was 99.1%. Moreover, the growth was 89.4% in [7]; 111% in assay [8]; 78.1% in assay [9]; 70.7% in assay [10]; 104% in assay [11]; 118% in [12]. Further, the growth in assay [13] is 102%; in [14], 81.3%; in assay [15] it was 102%; in assay [16], 167%; in [17], 99.5%; in assay [18] it was 123%. The growth in assay [19] was 97.5%.

Consider `C=C(C)[C@@H]1CC[C@]2(C(=O)NC3CCCCC3)CC[C@]3(C)[C@H](CC[C@@H]4[C@@]5(C)CCC(=O)C(C)(C)[C@@H]5CC[C@]43C)[C@@H]12`, for which the growth is 95% in assay [1]; 93.9% in assay [2]; 86% in [3]; 76.1% in [4]; 95.2% in assay [5]; 99.8% in assay [6]. Besides, the growth in assay [7] was 76.6%; in assay [8], 83.3%; in [9], 88%; in assay [10], 115%; in assay [11], 83.1%; in assay [12] it was 94.6%. The growth in assay [13] was 96.5%; in [14], 82.1%; in assay [15] it was 97.1%; in assay [16] it was 101%; in [17], 96.7%; in assay [18] it was 89.5%. The growth in assay [19] was 104%.

As to `CN(Cc1cnc2nc(N)nc(N)c2n1)c1ccc(C(=O)N[C@@H](CCc2nn[nH]n2)c2nn[nH]n2)cc1`, the growth in assay [1] was 75.3%; in assay [2], 85.7%; in assay [3] it was 36%; in assay [4], 43.1%; in [5] it was 56.4%; in assay [6], 33.6%. In addition, the growth is 29.3% in assay [7]; 97.2% in assay [8]; 28.2% in [9]; 29.2% in assay [10]; 44.1% in assay [11]; 32.8% in assay [12]. Besides, the growth in assay [13] was 56.1%; in assay [14], 91%; in assay [15], 82.8%; in assay [16], 45.6%; in assay [17], 53%; in [18], 76.2%. Besides, in [19], the growth was 40.4%.

Take `Cc1ccc(Cc2cnc(NC(=O)c3ccc4noc(-c5ccccc5)c4c3)s2)cc1`: the growth is 99.7% in assay [1]; 79.1% in assay [2]; 85.9% in assay [3]; 81.9% in assay [4]; 109% in assay [5]; 99% in [6]. For the same compound, the growth was 78.2% in assay [7]; 102% in assay [8]; 90.2% in assay [9]; 85% in assay [10]; 79.3% in assay [11]; 89.1% in [12]. For the same compound, the growth in [13] is 105%; in assay [14] it was 86.4%; in [15], 108%; in assay [16], 96.3%; in assay [17], 107%; in assay [18], 95.7%. The growth in assay [19] is 92.5%.

Regarding `Cc1cccc(Cc2cnc(NC(=O)/C=C/c3ccco3)s2)c1`, the growth was 30.8% in [1]; 33.7% in [2]; 29.3% in assay [3]; 37.3% in assay [4]; 52.8% in assay [5]; 35.3% in [6]. Further, the growth in assay [7] was 30.4%; in assay [8], 13.8%; in [9], 15.9%; in assay [10] it was 13.7%; in assay [11], 27.9%; in assay [12], 13.7%. Further, the growth is 39.1% in assay [13]; 55.6% in assay [14]; 33% in assay [15]; 22.2% in assay [16]; 14.8% in [18]; -24.6% (active) in assay [19].

On to `CC1CC(C(C)(C)C)C(=O)C(C(C)(C)C)C1` (stereo not given), for which the growth is 105% in assay [1]; 101% in assay [2]; 105% in [3]; 96.2% in [4]; 98.2% in assay [5]; 105% in [6]. Also, the growth in [7] is 105%; in assay [8], 93.4%; in [9], 104%; in assay [10], 101%; in assay [11], 111%; in assay [12], 107%. Further, the growth in [13] was 99.6%; in assay [14] it was 119%; in assay [15], 105%; in assay [16] it was 126%; in assay [18], 106%; in assay [19] it was 114%.

Take `CCOc1ccccc1-c1cc(-c2cccs2)c(C#N)c(=O)[nH]1`: the growth is 98.4% in assay [1]; 97.5% in assay [2]; 83.3% in assay [3]; 68.8% in assay [4]; 110% in assay [5]; 95.6% in [6]. Besides, the growth in assay [7] is 76.1%; in assay [8] it was 70.2%; in assay [9], 92.9%; in [10], 77.4%; in [11], 91.2%; in assay [12], 95%. For the same compound, the growth was 94.6% in assay [13]; 39.2% in [14]; 98.7% in assay [15]; 66.7% in assay [16]; 99.7% in assay [17]; 76.6% in [18]. In addition, in assay [19], the growth was 76.7%.

As to `CN1CCN(C(=O)c2c3c(n4ccccc24)C(=O)c2ncccc2C3=O)CC1`, the growth in assay [1] is 80%; in [2] it was 91.5%; in [3], 45%; in [4] it was 35.2%; in assay [5] it was 89.3%; in [6], 32%. In addition, the growth in [7] is 35.7%; in [8] it was 51.5%; in assay [9] it was 103%; in assay [10], 18%; in assay [11], 57.9%; in [12] it was 68%. The growth is 99.6% in assay [13]; 72% in assay [14]; 70% in assay [15]; 60% in assay [16]; 7.09% (active) in [17]; 52.5% in [18]. Further, the growth in assay [19] was 71.5%.
